# Experimental data taken from PubChem BioAssay AID624246 (National Center for Advancing Translational Sciences (NCATS), 2012).
# Out of some 370,000 compounds screened, about 100 (0.027%) were called active. This is one part of a sample in which actives are shown more often than they occur. A number with no mark means an inactive call. The call rests on the fitted dose curve; in most records, active means well fitted inhibition curve with a large enough effect in the polarisation, with a control signal flat; inconclusive means small, poorly fitted or top-dose-only effect, or effect the other way, or a change in a side signal; inactive means no such curve, though single readings can be large or run the other way; the % refers to the polarisation.
# Target: Transcriptional regulator ERG (Homo sapiens) (UniProt P11308)
# Assay: qHTS for Small Molecule Inhibitors of the ERG Ets/DNA interaction; on FP activity, negative = inhibition: % of control where 0% means no effect
# Settings: fluorescence polarization, His-ERG Ets domain / labelled DNA; series mostly up to 76.9 µM; FP activity, negative = inhibition: at the top concentration
# Source text: The Ets family of proteins is a family of ~30 conserved transcription factors defined by the presence of an ~85 amino acid domain referred to as the Ets domain, which mediates sequence-specific DNA binding to a core DNA element GGAA/T.The Ets family member ERG has been linked to several neoplasms. […] More extensive studies of the effects of over-expression of ERG in prostate cells have recently been carried out and have shown that over-expression of ERG results in increased invasion. […] We will carry out a high throughout screen to identify inhibitors of the interaction between ERG and DNA using a fluorescence polarization (FP) assay with a His-tagged ERG Ets domain and fluorescently-labeled DNA probes to develop small molecule inhibitors of this interaction as probes to test this hypothesis and lay the groundwork for the development of targeted therapies against ERG. NIH Molecular Libraries Probe Production Network [MLPCN] NIH Chemical Genomics Center [NCGC] Grant: NS066464 PI Name: John Bushweller, University of Virgina
# 1.5 ul of protein solution (1 uM ERG domain in 300mM KCl, 50mM Tris-HCl, 1mM EDTA, 1mM DTT, pH 7.5); 20 nl Control plate and compound library plate; 1.5 ul mixture of 5 nM Fluorescein-DNA and 100nM Texas-615-DNA solution in same buffer as above solution; measure fluorescence polarization sequentially for fluorescein (Excitation = 480 nm, Emission = 535s, 535p nm) and Texas red (Excitation = 555 nm, Emission = 632s, 632p nm).
# Potency means the concentration at half of the fitted maximal effect.
# Sequence of Transcriptional regulator ERG (Homo sapiens) (P11308 whole entry, looked up): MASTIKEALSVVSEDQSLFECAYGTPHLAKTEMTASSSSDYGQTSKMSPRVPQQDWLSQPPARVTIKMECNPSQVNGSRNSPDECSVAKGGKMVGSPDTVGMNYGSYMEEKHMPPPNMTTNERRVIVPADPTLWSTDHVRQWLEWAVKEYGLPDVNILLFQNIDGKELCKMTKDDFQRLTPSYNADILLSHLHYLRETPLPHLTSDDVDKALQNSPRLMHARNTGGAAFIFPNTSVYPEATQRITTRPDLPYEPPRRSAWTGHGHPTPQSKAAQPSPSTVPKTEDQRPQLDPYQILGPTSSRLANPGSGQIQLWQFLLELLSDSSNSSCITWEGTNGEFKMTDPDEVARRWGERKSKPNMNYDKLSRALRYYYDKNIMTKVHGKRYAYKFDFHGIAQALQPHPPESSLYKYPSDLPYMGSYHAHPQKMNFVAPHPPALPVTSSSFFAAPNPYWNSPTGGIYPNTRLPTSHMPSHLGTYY
SMILES,"FP activity, negative = inhibition [%]",Potency
CCN(CC)CCNC(=O)CN1N=C(c2ccc(OC)cc2)CCC1=O,-3.32,–
Cc1ccc(-c2cn3c(n2)sc2cc(C(=O)NCc4cccs4)ccc23)c(C)c1,1.59,–
CCC(=O)N1CCc2cc(Br)cc(S(=O)(=O)Nc3ccc(C)cc3C)c21,0.336,–
COCCn1c(C)cc(C(=O)COC(=O)CNC(=O)c2ccco2)c1C,–,7.94 µM (active)
Cc1nn(CC(=O)O)c(=O)c2cc3cc(F)ccc3n12,-2.51,–
CCCCNC(=O)CSc1nc2cc3c(cc2c(=O)n1CCCCCC(=O)NCc1ccc2c(c1)OCO2)OCO3,-12.3,–
COc1ccc(CNC(=O)CS(=O)Cc2nc(-c3cccc(C)c3)oc2C)cc1 (stereo unspecified),7.27,–
O=C(NCc1ccccc1)c1ccc2c(c1)nc1n2CCCCC1,-0.294,–
Cc1ccc(OCCSc2nc(C)c(Cc3ccccc3)c(=O)[nH]2)cc1,1.16,–
CC(C)c1ccc(OCC(=O)N(Cc2ccc(N(C)C)cc2)C2CCS(=O)(=O)C2)cc1 (stereo unspecified),-0.0046,–
CCCN1CCc2nc(N3CCN(C)CC3)ncc2C1,1.55,–
O=C(Cn1c(=O)n(-c2ccc(F)cc2)c(=O)c2sccc21)Nc1cccc(C(F)(F)F)c1,-2.35,–
CC1Cc2cc(S(=O)(=O)CCC(=O)Nc3ccc(F)c(Cl)c3)ccc2N1C(=O)C1CC1 (stereo unspecified),0.16,–
CCOc1cc(C2c3c(-c4ccc(Br)cc4)n[nH]c3C(=O)N2c2ccc(Cl)cc2)ccc1O (stereo unspecified),12,–
CCc1ccc(S(=O)(=O)c2nnn3c2nc(N2CCN(CC)CC2)c2sccc23)cc1,6.31,–
Cc1nn2c(=O)cc(COC(=O)c3cccc(NC(=O)COc4ccccc4Cl)c3)nc2s1,8.49,–
COc1cccc(Cn2c(CNS(=O)(=O)c3ccc(Cl)s3)nc3cccnc32)c1,-3.77,–
CSc1ncc(Cl)c(C(=O)Nc2ccc(S(=O)(=O)N3CCCC(C)C3)cc2)n1 (stereo unspecified),0.507,–
Cc1ccc(S(=O)(=O)NCc2nc3nc(C)cc(C)n3n2)cc1,-0.121,–
O=C(NCc1ccc2c(c1)CCN2C(=O)c1ccccc1)Nc1cc(F)ccc1F,-0.322,–
CCOc1cccc(C(=O)Nc2nnc(S(=O)(=O)N(C)c3ccc(C)cc3)s2)c1,0.655,–
COc1cc(NC(=O)CCn2nc(C)cc2C)cc(OC)c1OC,5.03,–

SMILES,"FP activity, negative = inhibition [%]",Potency
Cc1cc(N2CCCC2)ccc1NC(=O)COc1ccc(Cl)cc1,47.5,–
CCC(=O)N1CCc2cc(S(=O)(=O)NCCC(=O)Nc3cccc(C)c3C)ccc21,-8.47,–
CCOc1ccccc1CNC(=O)c1ccc(-n2c(C)cc3c2CCC(C)C3)cc1 (stereo unspecified),5.18,–
Cc1cccc(C(=O)Nc2ccc(-c3nc4ncccc4o3)cc2C)c1,-3.97,–
COc1ccc(CCNC(=O)c2c3c(nc4ccccc24)C(=O)N(C2CCCCC2)C3)cc1OC,0.33,–
Cc1ccc(C(=O)Nc2ccc3[nH]c(=O)c(=O)[nH]c3c2)cc1,10.2,–
CCOC(=O)c1ccc(NC(=O)C2CC(=O)N(c3ccc(C(C)C)cc3)C2)cc1 (stereo unspecified),-0.232,–
Cc1nc(SCC(=O)Nc2ccc(C(=O)O)cc2)n[nH]1,3.12,–
CSc1nc(Nc2ccc(F)cc2)cc(-c2ccccc2)n1,2.27,–
CCc1nc(-c2cc(S(=O)(=O)N3CCN(c4ccc(OC)cc4)CC3)ccc2OC)no1,-3.39,–
COc1ccc(CCNC(=O)c2ccc(CSCc3ccc(C)cc3)o2)cc1OC,-0.298,–
CCOC(=O)c1ccc(CN(Cc2ccccc2)S(=O)(=O)c2ccc(Cl)cc2)cc1,0.277,–
COc1ccc(-c2cccc(NS(=O)(=O)c3cc(C)c(OC)c(C)c3C)c2)nn1,-0.101,–
CC(C)c1ccc(NC(=O)CN(C)S(=O)(=O)c2ccc3c(c2)c(=O)n(C)c(=O)n3C)cc1,2.26,–
CCOc1ccc(CNC(=O)c2cccc(Nc3nc4ccccc4n4nnnc34)c2)cc1OC,-1.27,–
CCS(=O)(=O)N1CCC(n2c(C)nc3cccnc32)CC1,-0.342,–
CCOC(=O)c1scc(-c2ccccc2)c1S(=O)(=O)Nc1ccccc1F,3.67,–
Cc1cc(C)cc(NC(=O)CSc2oc(-c3ccccc3)nc2S(=O)(=O)c2ccc(Cl)cc2)c1,0.322,–
O=C(NCCc1ccc(Cl)cc1)c1ccc2nc(CCc3ccccc3)oc2c1,-3.36,–
COc1ccc(CCNC(=O)c2ccc(-n3c(C)cc4c3CCCC4)cc2)cc1OC,-3.33,–
N#Cc1ccc(-c2cccs2)nc1SCc1ccc(Br)cc1,12.1,–
COc1ccc(NC(=O)CSc2nccn2C2CCCC2)cc1OC,-5.84,–

SMILES,"FP activity, negative = inhibition [%]",Potency
Cc1ccc(NC(=O)CSc2nc3c(c(=O)[nH]2)CN(Cc2ccc4c(c2)OCO4)CC3)cc1C,-1.58,–
O=C(CC1N=C2c3ccccc3N=C(SCc3ccc(F)cc3)N2C1=O)NCc1cccs1 (stereo unspecified),10.7,–
COc1ncnc2c1N=C1CC(C)(C)CC(N)=C1S2,–,35.5 µM (active)
Cc1nn(-c2ccc(N3CCCCC3)nn2)c(C)c1CCC(=O)NCc1ccccc1F,-5.53,–
COc1ccc(OCC(=O)Nc2cccc(C(=O)OCc3cc(=O)n4nc(C)sc4n3)c2)cc1,-16,–
Cc1ccc(C)c(CNC(=O)c2cc3ccccn3n2)c1,-10.3,–
CC(=O)Nc1cccc(NC(=O)CSc2nccn2Cc2ccc3c(c2)OCO3)c1,3.24,–
O=C(Nc1ccc2nc(SCCOc3ccccc3Cl)sc2c1)c1ccco1,-0.316,–
CCCn1c2ccccc2c2cnn(CC(=O)N(C)c3ccccc3CC)c(=O)c21,-8.81,–
CC(=O)c1nn(-c2ccc(OC(F)(F)F)cc2)nc1Nc1ccccc1,-1.16,–
Cc1cc(C(=O)COC(=O)CNC(=O)c2ccc(F)cc2)c(C)n1Cc1ccco1,-5.22,–
O=C1CN(C(=O)Nc2ccccc2C(F)(F)F)C(c2ccccc2)c2c(sc3c2CCCC3)N1 (stereo unspecified),6.74,–
Cc1ccc(Cl)cc1NC(=O)CCC(=O)N1CC(C)Sc2ccccc21 (stereo unspecified),3.77,–
O=C(CSc1oc(-c2ccco2)nc1S(=O)(=O)c1ccc(Cl)cc1)c1ccccc1,5.44,–
CCOC(=O)c1cccc(NC(=O)C(Cc2ccccc2)NS(=O)(=O)c2cccc3nsnc23)c1 (stereo unspecified),-2.33,–
COc1cc(NC(=O)Cn2nc(-c3ccc(C)c(C)c3)ccc2=O)cc(OC)c1,4.13,–
Cc1cc(C)c(-c2n[nH]c3c2C(c2ccccc2F)N(CCO)C3=O)c(O)c1 (stereo unspecified),-4.81,–
O=C(CSc1oc(-c2ccco2)nc1S(=O)(=O)c1ccccc1)c1ccc(Cl)cc1,-11.3,–
Cc1ccc(C(=O)N2CCc3cc(CNC(=O)c4ccc(Br)cc4)ccc32)cc1,0.293,–
CCCn1c(NCc2ccc(N(CC)CC)cc2)nc2ccccc21,-3.75,–
O=C(NCCCO)C(=O)Nc1c2c(nn1-c1ccccc1)CSC2,6.72,–
CCc1cccc(C)c1NS(=O)(=O)c1ccc(-c2cc(C)no2)s1,-4.44,–

SMILES,"FP activity, negative = inhibition [%]",Potency
CCc1ccc(NS(=O)(=O)c2ccc3[nH]cc(C(=O)NCCc4cccc(C)c4)c(=O)c3c2)cc1,-8.63,–
CCc1cc2c(cc(C(=O)OC)n2Cc2nc(-c3ccc(C)cc3)oc2C)s1,2.28,–
Cc1sc(C2C(C#N)=C(N)N(c3cccc(Cl)c3)C3=C2C(=O)CCC3)cc1CN1CCOCC1 (stereo unspecified),-0.155,–
COc1cccc2cc(/C(C)=N/NC(=O)c3ccco3)oc12,-10.8,–
COc1ccc(OC)c(NC(=O)CSC2=Nc3ccccc3C3=NC(CC(=O)NCc4ccc(F)cc4)C(=O)N23)c1 (stereo unspecified),5.04,–
Cc1cc(C(=O)Nc2cccc(C(F)(F)F)c2)c2c(C)nn(-c3cccc(F)c3)c2n1,16.8,–
COc1ccc(OC)c(CNC(=O)CN2C(=O)CCn3nc(-c4cn(C)c5ccccc45)cc32)c1,-3.27,–
Cc1oc(-c2ccccc2F)nc1CN1CCC(C(=O)NCCc2ccc(Cl)cc2)CC1,-1.13,–
O=C(/C=C/c1cn(CC(O)CN2CCc3ccccc32)c2ccccc12)c1ccc(Br)cc1 (stereo unspecified),-7.5,–
COc1ccc(C)cc1NC(=O)COCc1cc(-c2cccs2)on1,8,–
CCCN1C(=O)C(O)(CC(=O)c2ccc(CC)cc2)c2cc(Br)ccc21 (stereo unspecified),6.2,–
Cc1ccccc1-c1nc2scc(CCNC(=O)C(=O)Nc3ccc(F)cc3F)n2n1,-7.04,–
Cc1ccc(NC(=O)CSc2nc3ccccc3c3nc(CCn4cncc4C)nn23)cc1F,-3.62,–
COc1ccc(NC(C)=O)cc1NC(=O)CN1CCN(c2ccc(F)cc2)CC1,2.77,–
CCOc1ccccc1C(=O)NCc1ccc2c(c1)CCN2C(=O)c1ccc(F)cc1,-0.811,–
COc1ccc(-c2nc(CS(=O)CC(=O)NCc3ccccn3)c(C)o2)cc1 (stereo unspecified),–,35.5 µM (active)
O=C(CN1CCN(Cc2ccc(Cl)cc2)C1=O)NCc1ccc(F)cc1,5.89,–
Cc1ccc(-n2ncc3c(NCCCn4ccnc4)ncnc32)cc1Cl,-1.49,–
Cc1cc(C)cc(OCC(=O)Nc2nc(-c3ccc(F)cc3)ns2)c1,-4.35,–
Cc1ccc(-c2nnc(Nc3ccc(OCC(N)=O)cc3)c3ccccc23)cc1S(=O)(=O)NCC1CCCO1 (stereo unspecified),7.84,–
